The panel holds about 83,000 compounds, 20% with a hit somewhere; the sample as a whole holds those more often.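 Testing used 96-well plates and a 48-hour single-concentration exposure. Example: -40 means 40% of the starting cells died.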 Values without a mark were called inactive. Active and inactive are the calls of the source. The calls were made as follows: active = growth percent below 10; inactive = the rest.

This assay concerns HL-60(TB) leukemia. Description: NCI-60 one-dose screen, 48 h (100 = growth as untreated, 0 = no growth, -100 = all killed). As to conditions: 10 µM unless noted.
Consider `CN(C)c1ccc(NC(=O)c2ccc(/C=C/C(=O)c3ncc[nH]3)cc2)cc1`, for which the growth is 17.5%.

On to `Cc1ccccc1NC(=O)c1sc2nc(C)c(C(C)O)cc2c1N` (stereo not drawn), for which the growth is -14.8% (active).

Regarding `Cc1ccc(Cn2c(O)c(N=NC(=O)c3ccc(S(N)(=O)=O)cc3)c3ccccc32)cc1`, the growth is 98.6%.

For the molecule `COc1cc(Nc2ncccc2/C=C/C(=O)c2cc(OC)c(OC)c(OC)c2)cc(OC)c1OC`, the growth is 73.1%.

As for `Nc1ccc2cc3ccc(N)cc3nc2c1`, the growth is 110%.

Regarding `O=C(COc1ccc(/C=C2\Oc3ccccc3C2=O)cc1)Nc1nccs1`, the growth is -36.2% (active).

Turning to `O=C1NC(=O)C(=Cc2cn(Cc3cn(Cc4ccc(Cl)cc4Cl)nn3)c3ccccc23)C(=O)N1`, the growth is 73.8%.

Take `CCCCCCCNC(=O)CCCNc1ncnc2c1ncn2-c1cccc(C(C)O)c1` (stereo not drawn): the growth is 24%.

The record behind these values is PubChem BioAssay (NCI).
